This note sets out measurements from PubChem BioAssay (NCATS).

Values joined by “and” are separate entries in the source; they are usually repeats but may differ in a detail not shown here. Equal values may be shown once. Results filed as inconclusive are left out. Unmarked numbers belong to inactive results. Active and inactive are the calls of the source. The call rests on the fitted dose curve; in most records, active means well fitted cell-killing curve with a large enough effect; inconclusive means small, poorly fitted or top-dose-only effect; inactive means no such curve, though single readings can be large or run the other way.
Potency means the concentration at half of the fitted maximal effect.

The assay in a line: qHTS of pediatric cancer cell lines to identify multiple opportunities for drug repurposing: Confirmatory screen for Rh41 cells (AID 1347123).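 Further: 48 h compound exposure; nearly all actives have a fitted effect of over 60% in size.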 To be noted: Rh41 rhabdomyosarcoma cells, viability/cytotoxicity qHTS; series mostly up to 45.9 µM; activity change, negative = cytotoxic: at the top concentration. From the text:
Drug repurposing or repositioning has been offered as a strategy for drug development in oncology programs. This approach has special potential for childhood cancers and other rare or orphan diseases, where the expected return on new drug development has been a disincentive to pharmaceuticals.
In this project we exploit the poly-pharmacology of drugs to discover new indications via phenotypic screening of a panel of 19 well-characterized cell lines derived from solid tumors seen in children and adolescents. The goal is to identify approved drugs with previously unrecognized anticancer properties that has the potential to reveal new mechanisms and biological processes involved in carcinogenesis or drug resistance. We employed a titration-based paradigm (quantitative high-throughput screening or qHTS), where all compounds were tested at multiple concentrations for their effect on cell viability. Concentration-response curves (CRCs) were derived directly from the primary screen, and both potency and efficacy values were used to identify compounds with robust bioactivity profiles. We screened the NIH Chemical Genomics Center (NCGC) Pharmaceutical Collection (NPC) and Mechanism Interrogation Plate (MIPE) small molecule collections of approved and investigational compounds against these cell lines; and measured metabolically active cells after 48 hours of compound treatment as a proxy for cell viability.
Assay Submitter: Nathalia J. Martinez, National Center for Advancing Translational Sciences, National Institutes of Health, Rockville, MD, USA; email: natalia.martinez@nih.gov
[1] Shen, M et al. Quantitative high-throughput phenotypic screening of pediatric cancer cell lines identifies multiple opportunities for drug repurposing. Oncotarget 2017 Dec 19;9(4):4758-4772. PMID 29435139.
The cells were obtained from University of North Carolina (UNC), Pediatric Preclinical Testing Program (PPT), and Coriell Institute (CI).
qHTS cell viability assay:
Cells were assayed in growth media at a density of 500-1,000 cells/well. Five microliters of cells were dispensed into 1,536-well, white, solid-bottom, TC-treated plates (Greiner Bio One) using a multidrop dispenser and incubated at 37 degrees C, 5% CO2, under a humidified atmosphere for 5 hours. Twenty-three nanoliters of compounds and controls (neutral control DMSO or positive control bortezomib at final concentration of 2.3 µM) were subsequently transferred by Kalypsys pintool. For primary screens, the MIPE collection was tested at 11-point dilutions (final concentrations range from 0.78 nM to 46 µM) and the NPC collection at 8-point dilutions (final concentrations range from 0.59 nM to 46 µM). Compounds tested in follow-up screens were assayed at 11-point dilutions. Cells were incubated for 48 hours, followed by addition of 3 µL of CellTiter-Glo (Promega). After a 15 min incubation at room temperature, samples were analyzed for luminescence intensity using a ViewLux High-throughput CCD imager equipped with clear filters.
On the technique in general: qHTS replaces the single test concentration by a dilution series.
Take `CO[C@H]1C(=O)[C@]2(C)[C@@H](OC)C[C@H]3OC[C@@]3(OC(C)=O)[C@H]2[C@H](OC(=O)c2ccccc2)[C@]2(O)C[C@H](OC(=O)[C@H](O)[C@@H](NC(=O)OC(C)(C)C)c3ccccc3)C(C)=C1C2(C)C`: the Potency was 0.0165 µM (active).
As for `O=c1[nH]cnc2c1ncn2[C@H]1CC[C@@H](CO)O1`, the “activity change, negative = cytotoxic” value was 7.2%.
For `COc1ccc(-c2nc(N3CCOCC3)c3sc(CN(C)c4ncc(C(=O)NO)cn4)cc3n2)cn1`, the Potency is 0.414 µM (active).
As for `O=C1NC(=O)C(=Cc2ccc3c(c2)OC(F)(F)O3)S1`, the “activity change, negative = cytotoxic” value was -24.2%.
As for `CC(=O)Oc1cc2c(s1)CCN(C(C(=O)C1CC1)c1ccccc1F)C2` (stereo not drawn), the Potency was 14.7 µM (active).
With `CC1(C)O[C@H]2C[C@@H]3[C@H]4CCC5=CC(=O)C=C[C@]5(C)[C@@]4(F)[C@@H](O)C[C@]3(C)[C@]2(C(=O)CO)O1`, the “activity change, negative = cytotoxic” value is -0.31%.
Turning to `O=C(O)c1ccc(-c2cc3cccnc3c(-c3ccc4nonc4c3)n2)cc1`, the Potency was 7.37 µM (active).
On to `CCc1ccc(OCc2ccccc2C(=O)Nc2ccc3nc(C)cc(N)c3c2)cc1`, for which the Potency was 9.27 µM (active).
Consider `CC=C(C)C(=O)O[C@H]1C(C)=C[C@]23C(=O)[C@@H](C=C(CO)[C@@H](O)[C@]12O)[C@H]1[C@@H](C[C@H]3C)C1(C)C`, for which the Potency is 13.1 µM (active).
Regarding `O=C(O)c1ccc(-c2c[nH]c3ncc(-c4ccccc4)cc23)cc1C1CCCC1`, the “activity change, negative = cytotoxic” value was 6.18%.
As to `CN(C)C1CCN(C(=O)c2ccc(NC(=O)Nc3nc(N4CCOCC4)nc(N4CCOCC4)n3)cc2)CC1`, the Potency is 0.0827 µM (active).
On to `COc1cc(N2CCC(N3CCN(C)CC3)CC2)ccc1Nc1ncc(Cl)c(Nc2ccccc2S(=O)(=O)C(C)C)n1`, for which the Potency is 0.329 µM (active).
Regarding `CO[C@H]1C=CC=C(C)C(=O)NC2=CC(=O)C(NCCN(C)C)=C(C[C@@H](C)C[C@H](OC)[C@@H](O)[C@@H](C)C=C(C)[C@@H]1OC(N)=O)C2=O`, the Potency was 7.37 µM (active).
The same measure, in the same setting: as for `NS(=O)(=O)c1cccc2c1C(=O)c1cccc(O)c1C2=O`, the figure is 0.657 µM (active).
For `Nc1ncnc2c1ncn2[C@@H]1O[C@@H](CO)[C@H](O)[C@H]1O`, the “activity change, negative = cytotoxic” value is 1.12% [at 29.5 µM].
Turning to `CC[C@@H]1C=C(C)C[C@H](C)C[C@H](OC)[C@H]2O[C@@](O)(C(=O)C(=O)N3CCCC[C@@H]3C(=O)O[C@H](C(C)=C[C@@H]3CC[C@H](Cl)[C@H](OC)C3)[C@H](C)[C@@H](O)CC1=O)[C@H](C)C[C@H]2OC`, the Potency is 13.1 µM (active).
As to `COc1ccc2c(Oc3ccc(NC(=O)c4c(C)n(CC(C)(C)O)n(-c5ccccc5)c4=O)cc3F)ccnc2c1`, the Potency was 23.3 µM (active).
As to `Cc1nnc(C(C)C)n1C1C[C@H]2CC[C@@H](C1)N2CC[C@H](NC(=O)C1CCC(F)(F)CC1)c1ccccc1` (stereo partly drawn), the “activity change, negative = cytotoxic” value was 4.54%.
On the same count and under the same terms, the figure for `OC[C@H]1O[C@@H](n2cnc3c2NC=NC[C@@H]3O)C[C@H]1O` is 25.7%.
In the case of `CC(C)n1nc(-c2ccc3oc(N)nc3c2)c2c(N)ncnc21`, the Potency is 0.0293 µM (active).
Still for that read-out and setting: the figure for `O=C(NCc1ccncc1)C12C[C@H]3C[C@@H](C1)CC(c1ccc(Cl)cc1)(C3)C2` is 14.7 µM (active).
For `CCCCCCCCCCCC1=C(O)C(=O)C=C(O)C1=O`, the “activity change, negative = cytotoxic” value was 10.3%.
On to `Cc1cc(OCCCc2c(C(=O)O)n(Cc3cccnc3)c3c(-c4c(COc5ccc(N6CCN([S+](C)(=O)[O-])CC6)cc5)nn(C)c4C)cccc23)cc(C)c1Cl`, for which the Potency was 1.04 µM (active).
Consider `Oc1ccc(C2CCN(c3ccnc4ccccc34)CC2)cc1O`, for which the Potency was 5.85 µM (active).
In the case of `CO[C@H]1C[C@@H]2CC[C@@H](C)[C@@](O)(O2)C(=O)C(=O)N2CCCC[C@@H]2C(=O)O[C@H]([C@H](C)C[C@@H]2CC[C@H](OP(C)(C)=O)[C@H](OC)C2)CC(=O)[C@H](C)C=C(C)[C@@H](O)[C@@H](OC)C(=O)[C@H](C)C[C@H](C)C=CC=CC=C1C`, the Potency is 4.65 µM (active).
On to `O=C1c2ccccc2-[n+]2ccc3c([nH]c4ccccc43)c21`, for which the Potency was 2.08 µM (active).
Turning to `CC1(C)CCC2=C(O1)c1ccccc1C(=O)C2=O`, the Potency was 8.27 µM (active).
Same read-out and setting: the figure for `CNC1CCC(N(Cc2cccc(-c3ccncc3)c2)C(=O)c2sc3c(F)ccc(F)c3c2Cl)CC1` (stereo not drawn) is 10.4 µM (active); for `CC(=O)Nc1ccc([C@H](C)C(=O)Nc2ncc(C(C)C)s2)cc1` it is 9.27 µM (active); for `CC[C@]1(O)C[C@@H]2CN(CCc3c([nH]c4ccccc34)[C@@](C(=O)OC)(c3cc4c(cc3OC)N(C)[C@H]3[C@@](O)(C(=O)OC)[C@H](OC(C)=O)[C@]5(CC)C=CCN6CC[C@]43[C@@H]65)C2)C1` it is 82.7 nM (active) and 104 nM (active).
On the same count and under the same terms, the figure for `C=C1C(=O)[C@@]23C(CC[C@@H]1[C@H]2O)[C@@]12CO[C@]3(O)[C@@H](O)[C@@H]1C(C)(C)CC[C@@H]2O` (stereo partly drawn) is 2.93 µM (active); for `COc1cc2ncnc(Nc3ccc(F)c(Cl)c3)c2cc1OCCCN1CCOCC1` it is 26.9 µM (active); for `COc1ncc(-c2ccc3nccc(-c4ccnnc4)c3c2)cc1NS(=O)(=O)c1ccc(F)cc1F` it is 0.0369 µM (active).
As to `CC1(C)S[C@H]2[C@H](NC(=O)[C@@H](N)c3ccc(O)cc3)C(=O)N2[C@@H]1C(=O)O`, the “activity change, negative = cytotoxic” value is 1.68%.
Take `COc1cc2nc(-c3ccc(N4CCN(C)CC4)cc3)nc(NCCN3CCOCC3)c2cc1OC`: the Potency is 0.414 µM (active).
Consider `O=c1cc(-c2ccc(O)cc2)oc2cc(O)cc(O)c12`, for which the “activity change, negative = cytotoxic” value was 9.14%.
As to `O=C1C(Cl)=C(NCCN2CCOCC2)C(=O)c2ncccc21`, the Potency was 1.17 µM (active).
For the compound `N[C@@]1(C(=O)O)CS(=O)(=O)[C@H]2[C@H](C(=O)O)[C@H]21`, the “activity change, negative = cytotoxic” value is 19.6%.
